# Assay results published in ChEMBL document CHEMBL4513216, “Probing the Open Global Health Chemical Diversity Library for Multistage-Active Starting Points for Next-Generation Antimalarials” (ACS Infect Dis, 2020).
# The whole screen tested about 69,000 compounds, of which about 8,600 (12%) showed an effect of 50% or more. What follows is part of a selection rich in strong results, with near analogues and random picks from the rest.
# Tested on: Plasmodium berghei
# Experiment: Screen against P. berghei liver stage (PbLuc), transformed with Luciferase, at 10uM
# Assay type: functional, HepG2
# Conditions: tested at 10 uM
row,Structure (SMILES),INHIBITION
1,Cc1ccc(C(=O)N2CCCCC2c2[nH]ncc2S(C)(=O)=O)s1 (stereo not drawn),36.7%
2,CN(Cc1cc(C2CC2)[nH]n1)C(=O)c1cnn2ccn(C)c12,14.9%
3,NC(=O)c1sc2ccccc2c1C1CCN(S(=O)(=O)N2CCOCC2)C1 (stereo not drawn),-24.4%
4,CCc1c(O)nc2nc(N3CCOCC3)nn2c1C,11%
5,Cc1ccc(C(NC(=O)Cc2nc3ncccn3n2)C2CC2)cc1 (stereo not drawn),53.4%
6,COc1cccc(N2CC3(CCN(C(=O)NC(C)C)C3)CC2=O)c1 (stereo not drawn),-11.2%
7,CNc1cc(CNC(=O)c2ccccc2OC)nc(-c2ccncc2)n1,23.4%
8,CCn1cc(-n2cc3nc(N4CCC(O)CC4)[nH]cc-3c2=O)cn1,-10.6%
9,O=c1[nH]ncc(NCCOc2ccc3c(c2)CCC3)c1Cl,77.1%
10,CCc1cc2cc(OC)c(OC)cc2nc1SCCN1CCCCC1,43.4%
11,CN(C)C(=O)N1CCN(C(=O)c2ccc(Cl)c(Cl)c2)C(C)(C)C1,14.1%
12,CCOc1ccc(Cl)c(C(=O)NCCc2ncc[nH]2)n1,6.05%
13,O=C(CN1CCC(c2ccccc2)C1)NC(=O)NCC(F)(F)F (stereo not drawn),36.65%
14,CCn1ncc2[nH]c(-c3cc4c(cc3OC)OCO4)nc21,-7.2%
15,CSc1ncc(CN(C)C(C)c2cccnc2)cn1 (stereo not drawn),-1.33%
16,Cn1nc(CN2CCC(c3ccncc3)CC2)c2c(Cl)cccc21,-18.1%
17,Cc1ccc(N2CC[C@H]3OCC[C@@]3(C(=O)N3CCCC3)C2)nn1,40.1%
18,CC(C)CNC(=O)c1cn(-c2ccccn2)c(=O)c2ccccc12,13.9%
19,Cc1cnc(NC(=O)c2ccc(C3CCCN3CC(C)C)s2)s1 (stereo not drawn),64%
20,COc1ccc(C(NCc2ccc(C#N)cc2)C2CC2)cc1 (stereo not drawn),-22.3%
21,O=C1CN(c2ccc(CNc3cncc(-n4cccn4)n3)cc2)CCN1,40.5%
22,Cc1ccc(NC2CCN(C(=O)CCNc3ncccn3)CC2)nn1,-24.2%
23,Cc1csc(C2(NC(=O)NCCN3CCOCC3)CCCC2)n1,64.5%

row,Structure (SMILES),INHIBITION
1,O=C(Cc1ccsc1)N1CCC[C@@H]1Cn1c(=O)oc2ccccc21,8.2%
2,CCOc1ncccc1NC(=O)N1CCN(Cc2ccncc2)CC1,18.75%
3,CN(C(=O)CNC(=O)CC(C)(C)C)C1CCN(c2ccccn2)CC1,-11.5%
4,CN(C)c1ccc(CNc2cncc(-n3cccn3)n2)cc1,49.6%
5,CCOCCNC(=O)c1cnc(Sc2nccn2C)c(Cl)c1,50.8%
6,COCCOC1CCN(C(C(=O)O)c2c(Cl)cccc2OC)CC1 (stereo not drawn),50.3%
7,Cc1cnc(N2CCC3(CCCN3C(=O)c3ccco3)CC2)nc1,60.5%
8,O=C(NCCNc1cccnc1)C(c1cccnc1)N1CCCC1 (stereo not drawn),-0.55%
9,CCc1nc(C2CCCN2CCCc2nc3ccccc3o2)no1 (stereo not drawn),62.6%
10,Cc1ccc(C)c(C(=O)Nc2ccc(OC3CCN(C)CC3)cc2)c1,55.8%
11,C1=C(c2c[nH]c3ncccc23)CCN(Cc2nnc(C3CC3)o2)C1,71.4%
12,Cc1ccc2nc(C(=O)N(C)[C@@H]3CC[C@@H](N4CCCC4)[C@@H]3O)cn2c1,1.068%
13,O=C(C1CCOc2ccccc2C1)N1Cc2cnn(CCO)c2C1 (stereo not drawn),27.6%
14,COc1ccc(C(=O)N(C)Cc2cccc(C#N)c2)c(OC)c1OC,50.1%
15,COCc1ncn2c1CN(S(=O)(=O)c1cccc(F)c1)CC2,-58.3%
16,O=C(NCc1ccccn1)C1=NN(c2ccccc2)C(=O)CN1,-170%
17,O=c1[nH]c(-c2ccccn2)nc2c1CCN(Cc1cccc(O)c1)C2,11.1%
18,c1cncc(CN(Cc2ccc(-n3ccnc3)cc2)CC2CCCO2)c1 (stereo not drawn),23.2%
19,CN1CCOCC12CCN(C(=O)C1CCC1)CC2,22.3%
20,CC(CCc1ncnn1Cc1cccc(Cl)c1)N1CCCC1 (stereo not drawn),49.3%
21,COCCC(=O)N1CCCC(CCC(=O)NCc2ccccc2F)C1 (stereo not drawn),-4.12%
22,COCCNC(=O)C1CN(Cc2cccc(C)n2)Cc2ccnn2C1 (stereo not drawn),7.77%
23,COc1ccc2c(c1)NC(=O)C2OC(=O)Cc1ccccc1C (stereo not drawn),58.5%

row,Structure (SMILES),INHIBITION
1,CCOc1ncccc1C(=O)N1CCCC(c2nncn2C)C1 (stereo not drawn),-98.8%
2,Cn1ncc(NC(=O)Cn2ccc(-c3cccc(F)c3)n2)n1,7.39%
3,CCc1nc(C)c(C(=O)N2C[C@@H]3CC[C@H]2CN(S(=O)(=O)N(C)C)C3)s1,40.7%
4,Cc1cc(-c2ccccc2C(=O)O)nc(C2CCCN2S(C)(=O)=O)n1 (stereo not drawn),12.8%
5,COCC(=O)NC(C)c1sc(-c2ccccc2F)nc1C (stereo not drawn),84.2%
6,CC(CCN1CCC(n2cc(CCO)nn2)CC1)c1ccccc1 (stereo not drawn),24.9%
7,COc1c(CNC2CCc3ccccc32)c(C)nn1C (stereo not drawn),-63.3%
8,COCCNC(=O)C[C@@H]1COC[C@H]2CN(C(=O)COC)C[C@@H]12,13.1%
9,COc1cccc(CCCNC(=O)N2CCC(O)(C(F)(F)F)C2)c1 (stereo not drawn),41.4%
10,Cc1cccc(CN2CCC(c3nnsc3S(C)(=O)=O)CC2)n1,30.8%
11,COC(=O)CNC(=O)c1sc(-c2ccc(Cl)s2)nc1C,-58%
12,Cc1ccc2c(c1)C1(CCNCC1)CC2NC1CC1 (stereo not drawn),67.5%
13,COc1ccc(CN2CCc3ncnc(C4CC4)c3CC2)cc1,47.4%
14,Cc1cc2nccc(C3CCCN(C(=O)c4cnccn4)C3)n2n1 (stereo not drawn),33.2%
15,CC(C)c1nc(-c2cc(C(=O)N3CCN(C)CC3)c3ccccn23)cs1,10.5%
16,CC(=O)N(C)C1CCCc2nc(C)sc21 (stereo not drawn),3.03%
17,CC(C)OCc1ncn2c1CN(Cc1ccc(F)cc1)CCC2,9.67%
18,Cc1ccc(NC(=O)[C@H]2C[C@H](C(=O)O)CN(CC3CC3)C2)cn1,39.4%
19,CN(C)c1ncc(NC(=O)N2CCC(CN3CCCC3)C2)cn1 (stereo not drawn),-45%
20,CC(C(=O)N1CCC(Nc2cccnn2)CC1)n1ccnc1 (stereo not drawn),23.4%
21,CC(C)CCC(=O)N1CCCC2(CCN(Cc3ccccc3C#N)C2)C1 (stereo not drawn),1.71%
22,Cc1ccc(C(=O)N(CC2CCCO2)c2ccncc2)o1 (stereo not drawn),24.1%
